This is an account of results in PubChem BioAssay.

Broadly, the AC50 is the concentration giving half of the maximal activity seen. What is called IC50 is the point on the concentration scale where inhibition reaches its midpoint. As usually defined, the viability is a read-out of living cells in per cent, often relative to untreated cells.

Inconclusive results are not listed. Active and inactive are the calls of the source.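 The calls were made as follows, unless noted: active = normalized viability below 100% at a tested concentration; inactive = the rest.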

Test [1] is described as follows: growth inhibition of DIPG glioma cells, dose response, cell-based, SU-DIPG-XVII, MIPE5.0, CellTiter-Glo, qHTS (AID 1347060; cut-off not given, nearly all actives have AC50 up to about 26 µM;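 as to AC50: cells exposed to compound for 48 hours before viability readout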). The following applies: SU-DIPG-XVII viability, CellTiter-Glo ATP luminescence.
Test [2] in a line: growth inhibition of DIPG glioma cells, dose response, cell-based, JHH-DIPG-1, MIPE4.0, CellTiter-Glo, qHTS (AID 1347062; cut-off not given, nearly all actives have AC50 up to about 27 µM;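 as to AC50: cells exposed to compound for two days before readout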). The following applies: JHH-DIPG-1 viability, CellTiter-Glo ATP luminescence. For orientation: Cellular ATP, detected with luciferase, serves as a proxy for viable cell number.
Test [3] can be described thus: growth inhibition of DIPG glioma cells, dose response, cell-based, SU-DIPG-XIII, MIPE5.0, CellTiter-Glo, qHTS (AID 1347064; cut-off not given, nearly all actives have AC50 up to about 23 µM;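 as to AC50: cells exposed to compound for 48 hours before the viability read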). The following applies: SU-DIPG-XIII viability, CellTiter-Glo ATP luminescence.
A short description of test [4]: viability loss in pontine glioma line – cell-based, SU-DIPG-XXV, MIPE5.0, CellTiter-Glo, qHTS, dose response (AID 1347065; cut-off not given, nearly all actives have AC50 up to about 26 µM;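 also: cells exposed to compound for 48 hours before ATP readout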). The following applies: CellTiter-Glo ATP luminescence.
Test [5] is described as follows: SU-DIPG-VI glioma cell viability, MIPE4.0 library, CellTiter-Glo luminescence, qHTS (AID 1347066; cut-off not given, nearly all actives have AC50 up to about 30 µM;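 also: cells exposed to compound for 48 hours before readout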). The following applies: CellTiter-Glo ATP luminescence.
Test [6] is described as follows: JHH-DIPG-1 glioma cell viability, MIPE5.0 library, CellTiter-Glo luminescence, qHTS (AID 1347067; cut-off not given, nearly all actives have AC50 up to about 26 µM;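 also: cells exposed to compound for 48 hours before readout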). The following applies: JHH-DIPG-1 glioma viability, CellTiter-Glo ATP luminescence.
Test [7] is described as follows: SU-DIPG-XXV glioma cell viability, MIPE5.0 library, qHTS (AID 1347068; cut-off not given, nearly all actives have IC50 up to about 30 µM;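 as to IC50: cells exposed to compound for 48 hours before viability readout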). Background: qHTS replaces the single test concentration by a dilution series.
A short description of test [8]: modifiers of HSF1 nuclear foci, imaging, Selleck Cancer Library (AID 1347162; in the data active = plate-normalised HSF1 focus index below about 0.46). The following applies: human cells, at 10 µM; SSMD: measured here: HSF1 foci SSMD mean; cell count: measured here: cell number; plate-normalised HSF1 focus index: stronger effect = lower value.
Test [9] is described as follows: sensitizers of A549 cells to miR-34 induction, primary screen, imaging, A549 dox-inducible miR-34, nuclei and caspase counts (AID 1347080;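 active = compounds whose cell count with miR-34 switched on is under 0.7 times the count with it off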). The following applies: A549 miR-34 inducible, Hoechst nuclei count, 48 h.
The nature of test [10]: survival rescue of mitochondrial mutant cells in low glucose, primary screen, MELAS cybrids, Rieske KO mouse fibroblasts, CellTiter-Glo (AID 1508586;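 active = mean z-score across replicates of 1.96 or higher in either the MELAS or the Rieske mutant cell line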;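 also: z relative to plate mean and SD of compound and empty wells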).
The nature of test [11]: ovarian cancer cell viability with rucaparib, profiling panel, oncology-focused library, rucaparib conditional (AID 1508598). The following applies: patient-derived ovarian cancer cells, CellTiter-Glo viability, 144 h, stronger effect = lower value.

As for `CC[C@]12C=CCN3CC[C@@]4(c5cc([C@@]6(C(=O)OC)C[C@H]7C[C@@H](C(C)(F)F)CN(Cc8c6[nH]c6ccccc86)C7)c(OC)cc5N(C)[C@H]4[C@@](O)(C(=O)OC)[C@@H]1OC(C)=O)[C@@H]32`, the AC50 is 78.3 nM (active) in test [1]; 469 nM (active) in [2]; 1750 nM (active) in [3]; 111 nM (active) in test [4]; 8330 nM (active) in test [5]; 312 nM (active) in [6]. Besides, the IC50 in [7] was 350 nM (active).

As for `COc1cc(N2CCC(N3CCN(C)CC3)CC2)ccc1Nc1ncc(Cl)c(Nc2ccccc2S(=O)(=O)C(C)C)n1`, the AC50 was 372 nM (active) in test [1]; 18700 nM (active) in test [2]; 661 nM (active) in [3]; 590 nM (active) in test [4]; 1050 nM (active) in test [6]. The IC50 in test [7] is 2350 nM (active). The molecule also returned an SSMD in test [8] of 1.02. Moreover, the cell count in test [8] was determined as 6520. Further, the plate-normalised HSF1 focus index in test [8] is 1.07 (inactive).

`N#Cc1cc(NC(=O)Nc2nnc(-c3ccncc3)s2)ccc1-c1cn[nH]c1`: the AC50 in test [1] is 372 nM (active). In addition, the molecule was classed as inactive in test [2], in test [3], in [4], in [5] and in test [7].

As for `O=C(Nc1ccccc1)Nc1ccc(-c2ccc(C(=O)[C@@H]3CCC[C@H]3C(=O)O)cc2)cc1`, the outcome in test [1], in test [2], in test [4], in test [5], in test [6] and in test [7] was inactive.

As for `Cc1cnc(Nc2ccc(OCCN3CCCC3)cc2)nc1Nc1cccc(S(=O)(=O)NC(C)(C)C)c1`, the concentration at half-maximal activity (AC50) in [1] is 1050 nM (active); in test [3], 5900 nM (active); in [4] it was 3720 nM (active); in [6], 5250 nM (active). Also, the molecule was called inactive in test [2] and in test [5]. The half-inhibitory concentration (IC50) in test [7] is 7420 nM (active). The fold change in test [9] (stronger effect = lower value, cell number ratio, induced over uninduced) was 1.01 (inactive); in test [9] (measured here: relative caspase fold change +Dox/-Dox), 1.95. Besides, the cell count in [9] (measured here: total cells with miR-34 induction, stronger effect = lower value) was 2480; in test [9] (measured here: total cells without miR-34 induction) it was 2450; in test [8], 6980. This molecule displayed an SSMD in [8] of 1.73. In addition, the plate-normalised HSF1 focus index in test [8] was 1.11 (inactive). For the same molecule, the z-score is 1.98 (active) in test [10] (MELAS cybrid survival, CellTiter-Glo 48 h, stronger effect = higher value) and -3.31 in test [10] (Rieske KO mouse fibroblast survival, CellTiter-Glo 72 h). For the same molecule, the viability was 104% (inactive) in [11] (at 0.000305 µM, OCI-C5x cells, with rucaparib 10 µM, 100% = cells with rucaparib alone); 124% (inactive) in test [11] (at 0.000305 µM, OCI-C5x cells, without rucaparib); 98.4% (active) in test [11] (at 0.000305 µM, OCI-P5x cells, with rucaparib 20 µM, 100% = cells with rucaparib alone); 110% (inactive) in test [11] (at 0.000305 µM, OCI-P5x cells, without rucaparib); 113% (inactive) in test [11] (at 0.00122 µM, OCI-C5x cells, with rucaparib 10 µM, 100% = cells with rucaparib alone); 121% (inactive) in [11] (at 0.00122 µM, OCI-C5x cells, without rucaparib). Besides, the viability in [11] (at 0.00122 µM, OCI-P5x cells, with rucaparib 20 µM, 100% = cells with rucaparib alone) was 99.3% (active); in test [11] (at 0.00122 µM, OCI-P5x cells, without rucaparib), 109% (inactive); in test [11] (at 0.00488 µM, OCI-C5x cells, with rucaparib 10 µM, 100% = cells with rucaparib alone) it was 112% (inactive); in test [11] (at 0.00488 µM, OCI-C5x cells, without rucaparib), 125% (inactive); in test [11] (at 0.00488 µM, OCI-P5x cells, with rucaparib 20 µM, 100% = cells with rucaparib alone) it was 102% (inactive); in test [11] (at 0.00488 µM, OCI-P5x cells, without rucaparib), 109% (inactive). Besides, the viability was 107% (inactive) in [11] (at 0.0195 µM, OCI-C5x cells, with rucaparib 10 µM, 100% = cells with rucaparib alone); 121% (inactive) in test [11] (at 0.0195 µM, OCI-C5x cells, without rucaparib); 95.4% (active) in [11] (at 0.0195 µM, OCI-P5x cells, with rucaparib 20 µM, 100% = cells with rucaparib alone); 112% (inactive) in [11] (at 0.0195 µM, OCI-P5x cells, without rucaparib); 106% (inactive) in test [11] (at 0.0781 µM, OCI-C5x cells, with rucaparib 10 µM, 100% = cells with rucaparib alone); 122% (inactive) in test [11] (at 0.0781 µM, OCI-C5x cells, without rucaparib). For the same molecule, the viability in test [11] (at 0.0781 µM, OCI-P5x cells, with rucaparib 20 µM, 100% = cells with rucaparib alone) is 99.2% (active); in [11] (at 0.0781 µM, OCI-P5x cells, without rucaparib), 105% (inactive); in test [11] (at 0.313 µM, OCI-C5x cells, with rucaparib 10 µM, 100% = cells with rucaparib alone), 105% (inactive); in test [11] (at 0.313 µM, OCI-C5x cells, without rucaparib), 113% (inactive); in [11] (at 0.313 µM, OCI-P5x cells, with rucaparib 20 µM, 100% = cells with rucaparib alone), 81.7% (active); in test [11] (at 0.313 µM, OCI-P5x cells, without rucaparib), 96.3% (active). Further, the viability in test [11] (at 1.25 µM, OCI-C5x cells, with rucaparib 10 µM, 100% = cells with rucaparib alone) is 93.7% (active); in [11] (at 1.25 µM, OCI-C5x cells, without rucaparib) it was 84.4% (active); in [11] (at 1.25 µM, OCI-P5x cells, with rucaparib 20 µM, 100% = cells with rucaparib alone), 78% (active); in test [11] (at 1.25 µM, OCI-P5x cells, without rucaparib) it was 88.7% (active); in [11] (at 5 µM, OCI-C5x cells, with rucaparib 10 µM, 100% = cells with rucaparib alone), 2.62% (active); in test [11] (at 5 µM, OCI-C5x cells, without rucaparib), 55.3% (active). In addition, the viability in test [11] (at 5 µM, OCI-P5x cells, with rucaparib 20 µM, 100% = cells with rucaparib alone) was 1.43% (active); in [11] (at 5 µM, OCI-P5x cells, without rucaparib), 2% (active).
